Test results as given in PubChem BioAssay AID1476 (National Center for Advancing Translational Sciences (NCATS), 2009).
About 4,500 (2.2%) of roughly 200,000 compounds were called active. About 12% were inconclusive and are not listed. What follows is part of a selection rich in actives, with near analogues and random picks from the rest. A number with no mark means an inactive call. The call rests on the fitted dose curve; in most records, active means well fitted inhibition curve with a large enough effect; inconclusive means small, poorly fitted or top-dose-only effect, or effect the other way; inactive means flat fitted curve, though single readings scatter.

Target: Cruzipain (Trypanosoma cruzi) (UniProt P25779)
Sequence (P25779 123-467 limits assumed): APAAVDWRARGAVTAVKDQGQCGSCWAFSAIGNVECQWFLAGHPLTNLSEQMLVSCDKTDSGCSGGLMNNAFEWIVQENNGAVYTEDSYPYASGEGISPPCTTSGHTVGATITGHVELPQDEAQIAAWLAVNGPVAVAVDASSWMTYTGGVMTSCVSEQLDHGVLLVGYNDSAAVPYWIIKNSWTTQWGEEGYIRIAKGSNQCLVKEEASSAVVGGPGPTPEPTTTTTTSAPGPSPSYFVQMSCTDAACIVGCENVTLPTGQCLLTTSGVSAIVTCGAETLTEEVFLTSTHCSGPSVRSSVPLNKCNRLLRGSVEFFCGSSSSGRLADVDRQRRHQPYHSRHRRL
Assay: qHTS Assay for Promiscuous and Specific Inhibitors of Cruzain (without detergent); further: nearly all actives have a fitted effect of over 40% in size;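 on max response, negative = inhibition: plate controls were enzyme without inhibitor for no effect and buffer without enzyme for full effect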
Conditions: purified cruzain, Z-FR-AMC fluorescence, no detergent
Method in brief: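 Purified cruzain at 1.5 nM, pre-incubated 15 min with compound at room temperature in 100 mM sodium acetate pH 5.5, 5 mM DTT, 0.00005% Triton X-100. Reaction started with 2 uM Z-FR-AMC; AMC fluorescence increase over 60 s gives rate.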
Potency means the concentration at half of the fitted maximal effect.

| SMILES | max response, negative = inhibition | Potency |
| --- | --- | --- |
| COc1ccc(-n2c(SCC(N)=O)nc3c(oc4ccccc43)c2=O)cc1 | -4.62% |  |
| Cc1ccc(C(=O)Nc2c(C(=O)NC(C)(C)C)oc3ccccc23)cc1 | 11.2% |  |
| Cc1ccccc1CNC(=O)CCc1cn(Cc2ccccc2C)c2ccccc12 | 0.523% |  |
| Cn1c(=O)c2c(SCC(=O)N3CCc4ccccc43)nc(-c3ccc(Cl)cc3)nc2n(C)c1=O | 16.5% |  |
| COc1cc(OC)c(/C=N/NC(=O)c2ccc([N+](=O)[O-])cc2)cc1Br | -5.61% |  |
| COc1ccc(-c2nnc(SC(=O)N3c4ccccc4Sc4ccccc43)o2)cc1 |  | 31.6 µM (active) |
| Cc1ccc(C)c(NC(=O)C(OC(=O)c2ccc(C)s2)c2ccccc2)c1 (stereo not drawn) | 12.2% |  |
| COc1c(Cl)cc(Cl)cc1C(=O)Nc1cccc2cccnc12 | -4.23% |  |
| O=c1nc2s/c(=C\c3ccco3)c(=O)n2nc1Cc1ccccc1 |  | 25.1 µM (active) |
| COc1ccc(-c2oc3cc(OC)ccc3c2C(=O)c2ccc(C#N)cc2)cc1 |  | 12.6 µM (active) |
| CCC(=O)N1CCc2cc(S(=O)(=O)NC(C(=O)NCCc3ccc(C)cc3)C(C)C)ccc21 (stereo not drawn) | -12.9% |  |
| COc1cc2c(cc1OC)C(COc1ccc(F)cc1)N(C(=O)c1ccccc1F)CC2 (stereo not drawn) | 28.1% |  |
| CCCc1nc(NCc2ccc3c(c2)OCO3)c2nnn(Cc3ccccc3Cl)c2n1 |  | 7.94 µM (active) |
| COc1cccc2c1cc1c(=O)n(CC(=O)N3CCN(c4ccccc4)CC3)nc(C)n12 | -2.78% |  |
| NS(=O)(=O)c1ccc(N=Cc2ccc(Br)s2)cc1 | -5.17% |  |
| CCCOc1ccc(C(=O)Nc2ccc3oc(-c4cccc(Cl)c4Cl)nc3c2)cc1 | 7.94% |  |
| Cc1ccc2nc(COc3cccc(NC(=O)c4ccccc4Cl)c3)cc(=O)n2c1 | -3.57% |  |
| O=C(CSc1oc(-c2ccco2)nc1S(=O)(=O)c1ccc(Cl)cc1)c1ccccc1 | 10.2% |  |
| O=C(Nc1ccc2c(c1)CCC2)c1cccc(S(=O)(=O)Nc2ccccc2Cl)c1 | -19.6% |  |
| CCCCS(=O)(=O)c1oc(-c2cccs2)nc1S(=O)(=O)c1ccccc1 | -4.72% |  |
| CCCCN(CC)CCCNC(=O)c1nn(C)c2c1CS(=O)(=O)c1ccccc1-2 | 5.31% |  |
| O=S(=O)(c1ccccc1)c1nc(-c2ccc(Cl)cc2Cl)oc1N1CCCCC1 | -16.2% |  |
| Cc1ccc(C)c(Cn2c(=O)n(CCC(=O)NCc3ccc4c(c3)OCO4)c(=O)c3sccc32)c1 | -5.68% |  |
| C=C(C)COc1ccc(-c2n[nH]c(C)c2-c2ccccc2)c(O)c1 | -10.5% |  |

| SMILES | max response, negative = inhibition | Potency |
| --- | --- | --- |
| O=C1c2cccc(OCC(=O)N3N=C(c4cccs4)CC3c3ccc(F)cc3)c2CCN1Cc1ccccc1 (stereo not drawn) |  | 12.6 µM (active) |
| CCCCC(=O)N/N=C(\C)CC(=O)Nc1cc(Cl)ccc1OC | 7.24% |  |
| COc1cc(C(CC(=O)NCCC(C)C)N2Cc3ccccc3C2=O)cc(OC)c1OC (stereo not drawn) | 2.58% |  |
| COc1ccc(N2CC(C(=O)NCCS(=O)(=O)N3CCN(c4ccccc4)CC3)CC2=O)cc1 (stereo not drawn) | 3.76% |  |
| Cc1ccc(-n2ncc(C(=O)N(C)Cc3ccccc3)c2-n2cccc2)cc1 | 19.8% |  |
| CCCn1c(=O)c2c(C(F)(F)F)cc(-c3cccs3)nc2n(CCC)c1=O |  | 6.31 µM (active) |
| Cc1ccc(C(=O)Nc2nnc(-c3cccs3)s2)cc1C |  | 15.8 µM (active) |
| CC(=O)Nc1ccc(S(=O)(=O)NCC2CCC(C(=O)NCCc3ccccc3)CC2)cc1 (stereo not drawn) | -2.5% |  |
| Cc1ccc(-n2c(C)cc(/C=N/Nc3ccc([N+](=O)[O-])cn3)c2C)c(C)c1 |  | 3.98 µM (active) |
| COc1ccc2oc(-c3ccc(C)c(NC(=O)c4sc5ccccc5c4Cl)c3)nc2c1 | -7.77% |  |
| COc1ccc(NS(=O)(=O)c2cc3c4c(c2)CC(=O)N4CCC3)cc1Cl | -28.2% |  |
| CCOC(=O)c1c(NC(=O)c2ccc(Br)o2)sc2c1CCCC2 | -20.9% |  |
| CCn1c(=O)cc(OCC(=O)Nc2cc(Cl)c(OC)cc2OC)c2ccccc21 | 0.57% |  |
| CC(C)c1ccc(Cn2c(COc3ccccc3)nc3ccccc32)cc1 | -13.5% |  |
| CCN(c1ccc(Cl)cc1)S(=O)(=O)c1nnc(NC(=O)c2ccco2)s1 | 3.14% |  |
| O=C(NCc1ccc2c(c1)CCN2C(=O)c1ccccc1)Nc1cc(F)ccc1F | -19.6% |  |
| CCCS(=O)(=O)c1ncc(Cl)c(C(=O)Nc2scc(-c3ccccc3)c2C(=O)OCC)n1 | -26.6% |  |
| O=C(NC(c1ccccc1)c1ccccc1)N1CCN(CCO)CC1 | -2.87% |  |
| S=c1nccc(-c2cc(Cl)sc2Cl)[nH]1 |  | 12.6 µM (active) |
| Cc1nc2cnc(Nc3ccccc3)nc2n(Cc2ccc(F)cc2)c1=O | -10.9% |  |
| CSc1nc(-c2ccccc2Cl)nc2c1Cc1c(CO)cnc(C)c1O2 | -8.02% |  |
| O=c1cnc2cnc(Nc3ccccc3)nc2n1Cc1ccc(F)cc1 |  | 20 µM (active) |
| O=C(Nc1cccc2ncccc12)c1ccc(-c2ccc(Cl)cc2Cl)o1 | -11.1% |  |
| Brc1ccc2c(c1)NC(c1cccnc1)=NC(c1ccccc1)=N2 | 2.72% |  |

| SMILES | max response, negative = inhibition | Potency |
| --- | --- | --- |
| O=C(COC(=O)c1cc(=O)[nH]c2ccccc12)Nc1nc(-c2cccc(Br)c2)cs1 |  | 15.8 µM (active) |
| Cc1ccc(C(=O)NNC(=O)c2cc3cc4ccccc4nc3s2)cc1 |  | 15.8 µM (active) |
| Cc1cc(NS(=O)(=O)c2ccc(NC(=O)c3ccccc3C)cc2)nc(C)n1 | 11.3% |  |
| COc1cc(C2CC(=O)N3CN(Cc4ccccc4)CSC3=C2C#N)ccc1OCc1ccccc1 (stereo not drawn) |  | 15.8 µM (active) |
| Cc1cc(C)cc(NC(=O)Cn2nc(N3CCN(c4ccccc4)CC3)ccc2=O)c1 | -3.11% |  |
| O=C(c1ccco1)n1nc(-c2ccc(Cl)cc2)nc1NCc1ccccc1 | 14.9% |  |
| COc1ccc(OCCCn2c(C)nc3cc(C)c(C)cc32)cc1 | 11.2% |  |
| Cc1cccc(NC(=O)c2sc(-c3ccccc3)nc2-c2ccc([N+](=O)[O-])cc2)c1 |  | 20 µM (active) |
| CSCCC(NS(=O)(=O)c1ccc2c(c1)oc(=O)n2C)C(=O)NCc1ccccc1 (stereo not drawn) | -13% |  |
| Cc1ccccc1N1CCN(CCCOc2ccc3c(C)cc(=O)oc3c2)CC1 | -15.8% |  |
| COc1ccc(-c2cccc(NS(=O)(=O)c3cc(C)c(OC)c(C)c3C)c2)nn1 | -5.81% |  |
| CN(Cc1ccccc1)C(=O)c1cn(C)c2ccc(S(=O)(=O)N(C)C3CCCCC3)cc2c1=O | 5.7% |  |
| COc1cccc(NC(=S)NCCCN2CCOCC2)c1 | 9.47% |  |
| CCn1c(C(=O)Nc2cc(Cl)ccc2C)cc2sc(Cl)cc21 | 4.79% |  |
| CCc1ccc(S(=O)(=O)n2ccnc2)cc1 | 3.23% |  |
| OCCNc1nc2ccccc2[nH]1 | -0.339% |  |
| CC1(c2cccc([N+](=O)[O-])c2)CC(C)(C)N(C(=O)c2ccccc2)c2ccccc21 (stereo not drawn) | -29.1% |  |
| CCOC(=O)c1ccc(NC2=CC(c3ccc(OCC)cc3)N(c3ccc(C(=O)OCC)cc3)C2=O)cc1 (stereo not drawn) | -9.29% |  |
| Cc1cccc(-n2ccnc2SCC(=O)Nc2cc(C(F)(F)F)ccc2Cl)c1 | -5.01% |  |
| O=C(CCCN1C(=O)/C(=C\c2ccco2)SC1=S)Nc1cccc2ccccc12 | -12.6% |  |
| Cc1ccc(Cl)cc1NC(=O)CSc1nccn1C | 1.47% |  |
| O=C(c1ccc2c(c1)N(Cc1ccc(Cl)cc1)C(=O)c1ccccc1S2(=O)=O)N1CCCCC1 | 0.0442% |  |
| CCc1nn(CC(=O)N2CCN(c3cccc(C(F)(F)F)c3)CC2)c(=O)c2cc3occc3n12 | -20.3% |  |
| Cc1ccc(-n2c(SCC(=O)Nc3cccc(F)c3)nc3c(oc4ccccc43)c2=O)cc1C |  | 12.6 µM (active) |

| SMILES | max response, negative = inhibition | Potency |
| --- | --- | --- |
| COc1ccc(Br)cc1C(=O)NC(=S)Nc1cc(-c2nc3ccccc3[nH]2)ccc1C |  | 10 µM (active) |
| CC(=O)c1c(Nc2ccccc2)sc(C(=O)c2ccccc2)c1C | 5.34% |  |
| CCOC(=O)c1oc2ccc(S(=O)(=O)n3nc(-c4ccccc4OC)cc3N)cc2c1C | -16.2% |  |
| CCOC(=O)c1cc2sccc2n1Cc1ccc(C#N)cc1 | -11.1% |  |
| COc1ccc(CCNc2nc(-c3ccc(Cl)cc3)cc(C(F)(F)F)n2)cc1OC | -3.01% |  |
| Cc1cccc(-n2ccnc2SCC(=O)Nc2cccc3ccccc23)c1C | -4.61% |  |
| COc1ccc(-c2nc(C)c(CCNC(=O)c3ccc(C(F)(F)F)cc3)s2)cc1OC | 17.5% |  |
| CCOc1ccc(CNC(=O)c2ccc3c(c2)nnn3C2CCCC2)cc1 | -5.67% |  |
| CCc1nn(CC(=O)N2CCN(c3cc(C)ccc3C)CC2)c(=O)c2cc3occc3n12 | 6.7% |  |
| O=C(NC(=S)Nc1ccc2oc(=O)ccc2c1)c1ccc(-c2cccc(Cl)c2Cl)o1 |  | 5.01 µM (active) |
| CN(C)c1ccc(-n2cccc2/C=N/n2cnnc2)cc1 | -10.4% |  |
| COc1cc2c(=O)c(S(=O)(=O)c3ccc(C(C)C)cc3)cn(Cc3ccccc3C)c2cc1OC | 19.9% |  |
| COc1ccc([N+](=O)[O-])cc1NC(=O)CCc1ccccc1 | -3.31% |  |
| COc1cc(NC(=O)Cn2c(=O)n(Cc3ccco3)c(=O)c3oc4ccccc4c32)cc(OC)c1 | -21.5% |  |
| CCCC1=Nc2cc(C(=O)NCc3ccco3)ccc2Sc2ccccc21 | -12.6% |  |
| c1ccc(CSc2nnc(-c3ccco3)c(-c3ccco3)n2)cc1 |  | 15.8 µM (active) |
| CC(C)(C)OC(=O)N1CCC(c2c(C(=O)NCCc3ccsc3)cnn2-c2ccc(F)cc2F)CC1 | -13.2% |  |
| Cc1ccccc1NC(=O)c1ccc(COc2ccc3c(C)cc(=O)oc3c2)cc1 |  | 10 µM (active) |
| Cc1ccc(S(=O)(=O)N2CCC(Oc3ccc(-n4cnnn4)cc3)CC2)cc1 | 8.75% |  |
| Cc1nc(-c2ccc(NC(=O)c3cccs3)cc2)cs1 | -25.5% |  |
| Cc1cccc(CSc2nc3ccncc3n2Cc2ccc(C(=O)O)cc2)c1 | -13.3% |  |
